{"source": "PubChem BioAssay AID1159580", "about": "(chemical genetic matrix, 2015)", "experiment": "chemical genetic growth profiling, strain panel (AID 1159580);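 note: tested at 20 µM; growth read once vehicle control cultures reached saturation at 30 °C; 1 = growth at the plate median or of vehicle wells; lower values mean less growth of the strain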", "details": "S. cerevisiae deletion strains, growth OD", "note": "Where “and” joins values, the source holds several entries; their conditions need not be identical. Equal values may be shown once. Out of some 5,500 compounds screened, about 2,000 (36%) were called active. Another 18% or so got no clear call; they are omitted. The list shows a part of the results. Values without a mark were called inactive. Cut-off read from the data, not from the text of the source: active = normalized growth mostly below about 0.91 (no sharp cut-off); inconclusive = no clear call, values can overlap the other calls; inactive = mostly above about 0.92."}
{"smiles": "Cc1cc(C(C)(C)C)c(O)c(C(C)(C)C)c1", "values": [{"measurement": "normalized growth", "setting": "locus YAL013W, strain DEP1, active compounds read low", "value": 0.985}, {"measurement": "normalized growth", "setting": "locus YAL021C, strain ccr4, active compounds read low", "value": 1.04}, {"measurement": "normalized growth", "setting": "locus YAL026C, strain drs2, active compounds read low", "value": 0.956}, {"measurement": "normalized growth", "setting": "locus YAL030W, strain snc1, active compounds read low", "value": 0.99}, {"measurement": "normalized growth", "setting": "locus YBL061C, strain skt5, active compounds read low", "value": 0.943}, {"measurement": "normalized growth", "setting": "locus YBR009C, strain hhf1, active compounds read low", "value": 0.91}, {"measurement": "normalized growth", "setting": "locus YBR021W, strain FUR4, active compounds read low", "value": 0.997}, {"measurement": "normalized growth", "setting": "locus YBR023C, strain chs3, active compounds read low", "value": 0.984}, {"measurement": "normalized growth", "setting": "locus YBR171W, strain sec66, active compounds read low", "value": 0.979}, {"measurement": "normalized growth", "setting": "locus YBR229C, strain ROT2, active compounds read low", "value": 0.964}, {"measurement": "normalized growth", "setting": "locus YBR231C, strain swc5, active compounds read low", "value": 0.921}, {"measurement": "normalized growth", "setting": "locus YBR279W, strain paf1, active compounds read low", "value": 0.996}, {"measurement": "normalized growth", "setting": "locus YCL011C, strain gbp2, active compounds read low", "value": 0.917}, {"measurement": "normalized growth", "setting": "locus YCL016C, strain dcc1, active compounds read low", "value": 0.983}, {"measurement": "normalized growth", "setting": "locus YCL029C, strain bik1, active compounds read low", "value": 0.983}, {"measurement": "normalized growth", "setting": "locus YCL061C, strain MRC1, active compounds read low", "value": 0.991}, {"measurement": "normalized growth", "setting": "locus YCL069W, strain vba3, active compounds read low", "value": 0.99}, {"measurement": "normalized growth", "setting": "locus YCR088W, strain abp1, active compounds read low", "value": 0.976}, {"measurement": "normalized growth", "setting": "locus YDL005C, strain med2, active compounds read low", "value": 0.975}, {"measurement": "normalized growth", "setting": "locus YDL035C, strain GPR1, active compounds read low", "value": 0.947}, {"measurement": "normalized growth", "setting": "locus YDL040C, strain nat1, active compounds read low", "value": 0.978}, {"measurement": "normalized growth", "setting": "locus YDL074C, strain BRE1, active compounds read low", "value": 0.816}, {"measurement": "normalized growth", "setting": "locus YDL101C, strain DUN1, active compounds read low", "value": 0.96}, {"measurement": "normalized growth", "setting": "locus YDL134C, strain PPH21, active compounds read low", "value": 0.972}, {"measurement": "normalized growth", "setting": "locus YDL185W, strain tfp1, active compounds read low", "value": 0.962}, {"measurement": "normalized growth", "setting": "locus YDL192W, strain arf1, active compounds read low", "value": 0.969}, {"measurement": "normalized growth", "setting": "locus YDR001C, strain nth1, active compounds read low", "value": 0.978}, {"measurement": "normalized growth", "setting": "locus YDR069C, strain doa4, active compounds read low", "value": 0.963}, {"measurement": "normalized growth", "setting": "locus YDR101C, strain arx1, active compounds read low", "value": 0.977}, {"measurement": "normalized growth", "setting": "locus YDR137W, strain rgp1, active compounds read low", "value": 0.965}, {"measurement": "normalized growth", "setting": "locus YDR150W, strain NUM1, active compounds read low", "value": 0.975}, {"measurement": "normalized growth", "setting": "locus YDR159W, strain sac3, active compounds read low", "value": 0.959}, {"measurement": "normalized growth", "setting": "locus YDR162C, strain NBP2, active compounds read low", "value": 0.859}, {"measurement": "normalized growth", "setting": "locus YDR195W, strain ref2", "value": "0.845 (active)"}, {"measurement": "normalized growth", "setting": "locus YDR297W, strain sur2, active compounds read low", "value": 0.983}, {"measurement": "normalized growth", "setting": "locus YDR318W, strain mcm21, active compounds read low", "value": 0.984}, {"measurement": "normalized growth", "setting": "locus YDR334W, strain swr1, active compounds read low", "value": 0.966}, {"measurement": "normalized growth", "setting": "locus YDR335W, strain msn5, active compounds read low", "value": 0.989}, {"measurement": "normalized growth", "setting": "locus YDR388W, active compounds read low", "value": 0.994}, {"measurement": "normalized growth", "setting": "locus YDR392W, strain spt3, active compounds read low", "value": 0.937}, {"measurement": "normalized growth", "setting": "locus YDR502C, strain sam2, active compounds read low", "value": 0.952}, {"measurement": "normalized growth", "setting": "locus YEL003W, strain gim4, active compounds read low", "value": 0.967}, {"measurement": "normalized growth", "setting": "locus YEL037C, strain rad23, active compounds read low", "value": 0.976}, {"measurement": "normalized growth", "setting": "locus YEL061C, strain CIN8 (second series), active compounds read low", "value": 0.976}, {"measurement": "normalized growth", "setting": "locus YEL061C, strain CIN8, active compounds read low", "value": 0.983}, {"measurement": "normalized growth", "setting": "locus YER015W, strain faa2, active compounds read low", "value": 0.937}, {"measurement": "normalized growth", "setting": "locus YER016W, strain bim1, active compounds read low", "value": 0.984}, {"measurement": "normalized growth", "setting": "locus YER110C, active compounds read low", "value": 1}, {"measurement": "normalized growth", "setting": "locus YER111C, strain swi4, active compounds read low", "value": 0.982}, {"measurement": "normalized growth", "setting": "locus YER155C, strain BEM2 (second series), active compounds read low", "value": 0.949}, {"measurement": "normalized growth", "setting": "locus YER155C, strain BEM2, active compounds read low", "value": 0.986}, {"measurement": "normalized growth", "setting": "locus YER167W, strain BCK2, active compounds read low", "value": 0.963}, {"measurement": "normalized growth", "setting": "locus YFR010W, strain ubp6, active compounds read low", "value": 0.956}, {"measurement": "normalized growth", "setting": "locus YGL078C, strain dbp3, active compounds read low", "value": 0.962}, {"measurement": "normalized growth", "setting": "locus YGL086W, strain mad1, active compounds read low", "value": 1}, {"measurement": "normalized growth", "setting": "locus YGL167C, strain pmr1, active compounds read low", "value": 0.991}, {"measurement": "normalized growth", "setting": "locus YGL173C, strain kem1, active compounds read low", "value": 0.957}, {"measurement": "normalized growth", "setting": "locus YGL227W, strain vid30, active compounds read low", "value": 0.989}, {"measurement": "normalized growth", "setting": "locus YGL240W, strain doc1, active compounds read low", "value": 0.938}, {"measurement": "normalized growth", "setting": "locus YGL248W, strain PDE1, active compounds read low", "value": 0.965}, {"measurement": "normalized growth", "setting": "locus YGL253W, strain hxk2, active compounds read low", "value": 0.96}, {"measurement": "normalized growth", "setting": "locus YGR078C, strain PAC10, active compounds read low", "value": 0.93}, {"measurement": "normalized growth", "setting": "locus YGR135W, strain pre9, active compounds read low", "value": 0.928}, {"measurement": "normalized growth", "setting": "locus YGR229C, strain SMI1, active compounds read low", "value": 0.86}, {"measurement": "normalized growth", "setting": "locus YGR252W, strain gcn5, active compounds read low", "value": 1.03}, {"measurement": "normalized growth", "setting": "locus YHR013C, strain ard1, active compounds read low", "value": 1.1}, {"measurement": "normalized growth", "setting": "locus YHR027C, strain rpn1, active compounds read low", "value": 0.955}, {"measurement": "normalized growth", "setting": "locus YHR030C, strain SLT2, active compounds read low", "value": "0.996 and 0.877"}, {"measurement": "normalized growth", "setting": "locus YHR079C, strain IRE1 (second series), active compounds read low", "value": 0.963}, {"measurement": "normalized growth", "setting": "locus YHR079C, strain IRE1, active compounds read low", "value": 0.918}, {"measurement": "normalized growth", "setting": "locus YHR094C, strain hxt1, active compounds read low", "value": 1}, {"measurement": "normalized growth", "setting": "locus YHR129C, strain ARP1, active compounds read low", "value": 0.978}, {"measurement": "normalized growth", "setting": "locus YHR142W, strain chs7, active compounds read low", "value": 0.961}, {"measurement": "normalized growth", "setting": "locus YHR200W, strain rpn10, active compounds read low", "value": 1}, {"measurement": "normalized growth", "setting": "locus YIL066C, strain RNR3, active compounds read low", "value": 0.934}, {"measurement": "normalized growth", "setting": "locus YIL073C, strain SPO22, active compounds read low", "value": 0.929}, {"measurement": "normalized growth", "setting": "locus YIL125W, strain kgd1, active compounds read low", "value": 0.967}, {"measurement": "normalized growth", "setting": "locus YIR030C, strain dcg1, active compounds read low", "value": 0.998}, {"measurement": "normalized growth", "setting": "locus YJL092W, strain hpr5, active compounds read low", "value": 0.984}, {"measurement": "normalized growth", "setting": "locus YJL095W, strain BCK1 (second series), active compounds read low", "value": 0.979}, {"measurement": "normalized growth", "setting": "locus YJL095W, strain BCK1, active compounds read low", "value": "0.903 and 0.934"}, {"measurement": "normalized growth", "setting": "locus YJL115W, strain asf1, active compounds read low", "value": 0.983}, {"measurement": "normalized growth", "setting": "locus YJL129C, strain trk1, active compounds read low", "value": 0.953}, {"measurement": "normalized growth", "setting": "locus YJL134W, strain LCB3, active compounds read low", "value": 1}, {"measurement": "normalized growth", "setting": "locus YJL154C, strain vps35, active compounds read low", "value": 0.984}, {"measurement": "normalized growth", "setting": "locus YJL164C, strain tpk1, active compounds read low", "value": 0.95}, {"measurement": "normalized growth", "setting": "locus YJL166W, strain qcr8, active compounds read low", "value": 0.951}, {"measurement": "normalized growth", "setting": "locus YJL168C, strain set2, active compounds read low", "value": 0.996}, {"measurement": "normalized growth", "setting": "locus YJL187C, strain SWE1 (second series), active compounds read low", "value": 0.886}, {"measurement": "normalized growth", "setting": "locus YJR043C, strain POL32, active compounds read low", "value": 0.97}, {"measurement": "normalized growth", "setting": "locus YJR066W, strain TOR1, active compounds read low", "value": 0.942}]}
